Rows were chosen to be rich in hits. Some 8% of all compounds tested hit in one or more screens of this group.
PostGolgi yeast: phenotypic screen on post-Golgi transport, primary screen; post-Golgi transport phenotypic cell assay; inhibition, % at 10 µM; 0.9% of 98,000 active; AID 739, 2007;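 further: yeast cells grown in 1536-well plates; yeast grown about 18 h at 30C before absorbance read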
Cav3 T inh: Cav3.2 calcium influx blockers – cell-based, Fluo-4 calcium fluorescence, FDSS, MLSMR library, primary screen; Voltage-dependent T-type calcium channel subunit alpha-1H (Homo sapiens), O95180; Cav3.2-expressing cells; stronger effect = lower value; B-score at 10 µM; 4% of 100,000 active; AID 449739, 2010;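 active means single-dose well whose peak fluorescence ratio is a statistical outlier from its plate by either plate-standardised score or position-corrected B-score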
Target sequence (O95180 whole entry, looked up): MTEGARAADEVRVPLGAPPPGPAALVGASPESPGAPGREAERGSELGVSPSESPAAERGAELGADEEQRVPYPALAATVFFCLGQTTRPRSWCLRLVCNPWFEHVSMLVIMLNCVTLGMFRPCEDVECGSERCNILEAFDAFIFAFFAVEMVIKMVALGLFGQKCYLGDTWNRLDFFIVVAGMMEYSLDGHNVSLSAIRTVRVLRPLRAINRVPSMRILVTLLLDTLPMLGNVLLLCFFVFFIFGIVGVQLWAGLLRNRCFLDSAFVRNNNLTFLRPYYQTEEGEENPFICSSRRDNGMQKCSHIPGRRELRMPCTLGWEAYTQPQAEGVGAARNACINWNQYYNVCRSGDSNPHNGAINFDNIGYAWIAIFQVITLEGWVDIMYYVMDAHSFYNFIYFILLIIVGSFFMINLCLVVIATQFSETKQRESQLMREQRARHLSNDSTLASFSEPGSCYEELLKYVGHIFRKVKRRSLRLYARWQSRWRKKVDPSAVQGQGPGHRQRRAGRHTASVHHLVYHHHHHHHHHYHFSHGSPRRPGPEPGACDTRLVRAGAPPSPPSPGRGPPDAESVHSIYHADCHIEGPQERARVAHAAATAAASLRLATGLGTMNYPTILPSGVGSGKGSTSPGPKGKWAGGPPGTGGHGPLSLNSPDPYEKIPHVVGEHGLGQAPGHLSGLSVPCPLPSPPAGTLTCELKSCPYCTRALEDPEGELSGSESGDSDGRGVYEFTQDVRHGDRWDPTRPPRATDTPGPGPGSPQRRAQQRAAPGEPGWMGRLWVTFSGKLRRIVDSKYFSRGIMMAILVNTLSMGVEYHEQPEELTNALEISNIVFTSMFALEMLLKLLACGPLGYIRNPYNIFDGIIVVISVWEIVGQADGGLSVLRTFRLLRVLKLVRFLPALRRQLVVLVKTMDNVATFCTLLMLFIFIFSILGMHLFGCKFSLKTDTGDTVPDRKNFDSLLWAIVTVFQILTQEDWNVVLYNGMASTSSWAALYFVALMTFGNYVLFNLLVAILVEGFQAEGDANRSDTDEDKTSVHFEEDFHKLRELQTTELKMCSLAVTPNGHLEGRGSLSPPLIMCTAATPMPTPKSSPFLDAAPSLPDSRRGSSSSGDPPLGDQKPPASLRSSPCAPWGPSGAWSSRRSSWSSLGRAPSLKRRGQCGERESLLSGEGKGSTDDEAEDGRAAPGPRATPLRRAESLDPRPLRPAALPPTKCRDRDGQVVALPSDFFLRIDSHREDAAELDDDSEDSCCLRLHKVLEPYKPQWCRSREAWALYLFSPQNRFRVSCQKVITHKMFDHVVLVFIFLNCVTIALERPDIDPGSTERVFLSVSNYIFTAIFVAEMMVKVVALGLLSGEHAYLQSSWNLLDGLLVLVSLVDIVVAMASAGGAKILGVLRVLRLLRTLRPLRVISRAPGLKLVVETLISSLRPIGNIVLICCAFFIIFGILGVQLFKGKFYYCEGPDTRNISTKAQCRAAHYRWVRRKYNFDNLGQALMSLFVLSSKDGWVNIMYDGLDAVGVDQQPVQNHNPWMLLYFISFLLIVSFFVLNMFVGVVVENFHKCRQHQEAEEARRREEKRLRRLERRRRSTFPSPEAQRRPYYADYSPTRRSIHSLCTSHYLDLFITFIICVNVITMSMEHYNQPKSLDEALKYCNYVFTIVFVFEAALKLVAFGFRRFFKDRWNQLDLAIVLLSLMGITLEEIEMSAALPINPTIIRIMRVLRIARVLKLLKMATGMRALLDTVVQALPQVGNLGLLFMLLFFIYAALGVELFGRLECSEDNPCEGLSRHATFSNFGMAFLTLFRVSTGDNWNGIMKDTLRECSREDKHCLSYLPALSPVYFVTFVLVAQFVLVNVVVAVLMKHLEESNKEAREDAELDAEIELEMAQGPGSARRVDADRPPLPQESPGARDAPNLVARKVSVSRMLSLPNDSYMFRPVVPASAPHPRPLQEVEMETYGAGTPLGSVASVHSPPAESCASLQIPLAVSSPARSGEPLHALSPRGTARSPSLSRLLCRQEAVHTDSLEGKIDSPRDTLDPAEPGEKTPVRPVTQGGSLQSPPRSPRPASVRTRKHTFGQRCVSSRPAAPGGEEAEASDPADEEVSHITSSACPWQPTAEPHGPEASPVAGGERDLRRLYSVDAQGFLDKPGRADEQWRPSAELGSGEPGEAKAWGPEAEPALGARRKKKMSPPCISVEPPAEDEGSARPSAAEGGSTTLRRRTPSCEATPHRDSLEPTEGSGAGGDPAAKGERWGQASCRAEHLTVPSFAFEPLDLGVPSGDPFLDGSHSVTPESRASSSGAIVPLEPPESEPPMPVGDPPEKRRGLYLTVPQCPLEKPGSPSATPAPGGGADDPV
Pyk2 oligo antag: antagonists of Pyk2 self-association, primary screen, Q293 cells, FERM NanoBiT luminescence, HTS. 0.83% of 99,000 active. AID 1347419, 2020. z-score (the deposit names both 25 µM and 10 µM). stronger effect = lower value;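 active means Z-score of -3 or lower, scaled per plate to the spread of control and sample wells; inactive means z-score above -3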;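 further: negative z-score means lost luminescence so less FERM oligomerization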
PostGolgi ctrl: growth inhibition of yeast control strain, primary screen, counter-screen for post-Golgi transport modulator project; efflux-deficient yeast background strain, growth absorbance A615, 16 h; 5% of 98,000 active; inhibition, % at 10 µM
An asterisk follows results filed as active; . = no result given. Unless noted, no stated cut-off is given here; in the data, active means inhibition above about 30%; inactive means the rest.

SMILES	PostGolgi yeast	Cav3 T inh	Pyk2 oligo antag	PostGolgi ctrl
O=C(COc1ccc(Cl)cc1Cl)N1CCN(C/C=C/c2ccccc2)CC1	104*	-2	-0.63	66*
O=C(Cc1ccccc1)Oc1cccc(N2C(=O)CCC2=O)c1	3	-0.032	0.17	33*
CN1/C(=C\C=C\C2=[N+](C)c3ccc4ccccc4c3C2(C)C)C(C)(C)c2ccccc21	101*	-5.9*	.	100*
CCCCn1c(O)c(C(C)=Nc2cccc(C(=O)O)c2)c(=O)[nH]c1=O	2	0.051	-0.56	3
CC(=O)c1ccc2c(c1)C1C(Cl)C(Sc3ccccc3[N+](=O)[O-])CC1C(c1ccccc1)N2 (stereo not given)	-6	-0.5	-1.8	20
CCN1CC=C(c2c[nH]c3ccccc23)CC1	12	0.00061	1.6	-3
CC(=O)c1ccc2c(c1)C1C(Cl)C(Sc3ccccc3[N+](=O)[O-])CC1C(c1ccccc1[N+](=O)[O-])N2 (stereo not given)	.	-1.4	-3.4*	.
CC1(C)CN=C(NCc2ccccc2Cl)S1	4	-0.17	0.57	0
CCCCCCOc1ccc(CN2CCN(CCO)CC2)cc1	89*	0.83	-0.34	31*
CC(C)(C)n1c(O)c(C=Nc2ccc3c(c2)CCC3)c(=O)[nH]c1=O	1	-2.3	0.32	45*
CN1C2CCC1CC(OC(c1ccccc1)c1ccccc1N)C2 (stereo not given)	.	0.084	.	.
O=c1[nH]c2ccccc2n1C1CCN(CCCC(c2ccc(F)cc2)c2ccc(F)cc2)CC1	.	-4.8*	.	.
Cc1nc2ccccc2n1C1CCN(Cc2nnnn2CCc2ccccc2)CC1	1	-1.1	0.52	39*
CCSc1nnc([C@@H](N)Cc2ccccc2)o1	8	-1.1	0.25	-3
CCN(CC)c1ccc(CN2CC=C(c3ccc(F)cc3)CC2)cc1	60*	-0.86	-0.72	22
CN1C(=O)C(=Cc2ccccc2Oc2ccc(Cl)cc2)C(=O)N(C)C1=O	-2	-1.8	-3.9*	3
N#Cc1ccccc1Cn1cc(C(=O)c2ccccc2F)c2ccccc21	.	.	-2.1	.
O=C(NC[P+](=O)O)OCc1ccccc1	4	-0.59	0.42	3
CCCCCCN=C(C)c1c(O)n(Cc2ccccc2)c(=O)[nH]c1=O	0	-1.2	-1.4	35*
COc1ccccc1OCCCn1cc(C(=O)c2ccco2)c2ccccc21	-8	-1	-1.2	49*
O=c1[nH]c(=O)n(CCC2=CCCCC2)c(O)c1C=Nc1cccc(F)c1	2	0.3	-1.1	11
CCC(C)(C)n1nnnc1C(c1cccs1)N1CC=C(c2ccc(F)cc2)CC1 (stereo not given)	4	-1.5	-0.11	41*
CCC1CCCCN1P(=O)(c1ccc(C)o1)C(C)(C)C (stereo not given)	4	-0.73	1	-8
O=C(COc1ccccc1)N1CCN(C2CC3CCC2C3)CC1 (stereo not given)	.	-0.88	1	.
O=C(Cc1ccccc1)OCCN1CCCCC1	8	0.3	-0.19	6
SMILES	PostGolgi yeast	Cav3 T inh	Pyk2 oligo antag	PostGolgi ctrl
CCOC(=O)[C@]1(C#N)[C@@H]2C=CC(C(C)=O)=CN2[C@@H](C(N)=O)[C@@H]1c1ccsc1	2	0.49	0.36	6
C[N+]1(C)CCC(OC(=O)C(c2ccccc2)c2ccccc2)CC1	.	-4.4*	.	.
CCCC1COC(Cn2cncn2)(c2ccc(Cl)cc2Cl)O1 (stereo not given)	85*	-1.3	-1.2	96*
COc1ccc(P2(=O)Nc3ccccc3N2)cc1	-11	-2.1*	-0.75	11
COc1cc(/C=C2\C(=O)NC(=O)N(c3ccccc3)C2=O)cc(OC)c1O	0	0.42	-0.72	4
COC(=O)C1=C(c2cccc(OC)c2OC)C[C@@H]2CC[C@H]1N2C(=O)NCc1ccc(F)cc1	.	0.028	.	.
CCCNC(=O)N1[C@H]2CC[C@@H]1C(C(=O)OC)=C(c1cccc(OC)c1OC)C2	.	0.44	.	.
O=C(Nc1cccnc1)c1c(O)c2c(n(Cc3ccccc3)c1=O)CCCC2	-1	-2.8	1.7	38*
O=C(Cn1cc(C(=O)c2ccccc2)c2ccccc21)NCc1ccco1	-3	-3.2	-3.2*	7
COc1ccc(Oc2cc(NC(=O)c3nn(C)cc3[N+](=O)[O-])cc([N+](=O)[O-])c2)cc1	0	0.51	-3.7*	6
O=C(c1ccccc1)c1cn(CC(=O)N2CCCc3ccccc32)c2ccccc12	13	-2.4	-2.1	9
COc1ccc(C(=O)N2CCOCC2)cc1S(=O)(=O)N1CCC(C)CC1	6	-0.058	0.43	7
COC(=O)C1=C(c2ccc(S(C)(=O)=O)cc2)C[C@@H]2CC[C@H]1N2C(=O)NCCS(C)=O (stereo not given in full)	.	0.99	.	.
CCOC(=O)C1(c2ccccc2)CCN(CCC(C#N)(c2ccccc2)c2ccccc2)CC1	.	-7.5*	.	.
O=P(OCC(F)(F)C(F)F)(N1CCCCC1)N1CCCCC1	6	-0.34	0.24	2
CC(C)CNC(=O)c1c(N)n(Cc2ccco2)c2nc3ccccc3nc12	3	-1.2	0.66	55*
Fc1ccc2c(c1)nnn2C1CCN(Cc2nnnn2CCc2ccccc2)CC1	4	0.17	-0.37	-8
C=Cn1ccnc1P(=S)(c1ccn(C)c1)c1nccn1C=C	-4	1.5	-0.3	1
NC(=O)c1cn(C2OC(CO)C(O)C2O)c2ncnc(N)c12 (stereo not given)	.	-4.7*	.	.
CN1CCc2nc3sc(C(=O)NC(C)(C)C)c(N)c3cc2C1	96*	0.68	0.66	68*
CCCNC(=O)c1c(N)n(Cc2ccco2)c2nc3ccccc3nc12	-1	-1.5	.	22
CCOC(=O)c1cncn1C(C)c1ccccc1 (stereo not given)	1	.	.	-7
Cc1ccc(-n2c(O)c(C=NC3CCCCC3N)c(=O)[nH]c2=O)cc1C (stereo not given)	10	-0.02	-0.55	-3
Cc1nn(-c2ccccc2)c(Cl)c1C1C(C#N)=C(N)Oc2c1c(=O)oc1ccccc21 (stereo not given)	6	.	-3.2*	31*
C=Cn1ccnc1P(=S)(c1nccn1C=C)C1CCCCC1	15	-0.69	-0.17	11
SMILES	PostGolgi yeast	Cav3 T inh	Pyk2 oligo antag	PostGolgi ctrl
COC(=O)C1=C(c2cc3ccccc3s2)C[C@@H]2CC[C@H]1N2C(=O)NC1CCCCC1	.	-1	.	.
CCCCCSc1cc(OC)c(CCN)cc1OC	5	0.84	0.44	-3
CCCCn1c(O)c(C(C)=Nc2ccc(OCC)cc2)c(=O)[nH]c1=O	52*	-0.85	-0.66	26
O=C(Cn1c2c(c(-c3ccccc3Cl)cc1=O)CCC2)N1CCC2(CC1)OCCO2	2	1.2	-1.1	11
N#CC1=C(N)Oc2c(c(=O)oc3ccccc23)C1c1cccnc1 (stereo not given)	2	-0.9	-0.94	10
O=c1[nH]c(=S)n(Cc2ccco2)c(O)c1C=NCc1cccs1	8	-1.3	-0.59	36*

Screens as filed in PubChem BioAssay.
